Assay results as given in PubChem BioAssay AID504690 (Sanford-Burnham Center for Chemical Genomics, 2011).
The whole screen tested about 350,000 compounds, of which about 2,700 (0.77%) were called active. The list comes from a sample in which actives are over-represented; it also holds similar structures and randomly drawn compounds. Values without a mark were called inactive.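 Rule for the calls: active = inhibition reaching at least a set limit at 20 µM in the primary screen (cut at about 59% in these data); inactive = the rest.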

These compounds were tested on glucose-6-phosphate dehydrogenase-6-phosphogluconolactonase (Plasmodium falciparum 3D7) (assay: PfG6PD enzyme inhibitors, primary screen, biochemical, fluorescence intensity, uHTS (AID 504690;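 note: 0% = DMSO wells with substrate and 100% = DMSO wells lacking glucose-6-phosphate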)). Details: PfGluPho enzyme, NADPH resazurin-diaphorase fluorescence; at 20 µM; stronger effect = higher value.
With Cc1csc2ncc(C(=O)N(Cc3ccccc3)c3ccccn3)c(=O)n12 the inhibition was -14.5%. Cn1c(-c2sc3cc(C(F)(F)F)cnc3c2-c2ccccc2)n[nH]c1=S was tested, and the inhibition was 27.8%. With O=C1/C(=C\c2cccnc2)CN(Cc2ccccc2)C/C1=C\c1cccnc1 the inhibition was 20.5%. For O=C(OCC(=O)N1CCCCC1)c1ccc(OC(F)(F)F)cc1, the inhibition was -6.53%. Work on O=C(Cn1nc(C(=O)O)c2ccccc2c1=O)Nc1ccc(F)cc1 yielded an inhibition of -5.5%. Work on CC(C)C[C@@H](NC(=O)[C@H]1CCCN1C(=O)Cc1ccccc1)C(N)=O yielded an inhibition of -7.04%. Work on COc1cc2c(cc1OC)C(C(=O)NCc1ccco1)C1c3ccccc3CCN1C2=O (configuration not stated) yielded an inhibition of 0.17%. COc1cccc(NC(=O)COC(=O)/C=C/c2ccco2)c1 showed an inhibition of 17.7%. For COc1ccc(C(=O)N2CCN(c3ncccn3)CC2)cc1S(=O)(=O)N1CCOCC1, the inhibition was 4.39%. With NS(=O)(=O)c1ccc(CNC(=O)c2cc(S(=O)(=O)N3CCOCC3)ccc2N2CCCC2)cc1 the inhibition was 2.61%. With O=C(NC1=CC(=O)c2ccccc2C1=O)c1ccccc1 the inhibition was 80.4% (active). Work on CCc1ccc(-n2c(=S)sc3c(=O)n(-c4ccccc4OC)c(=S)[nH]c32)cc1 yielded an inhibition of 55.6%. CC(C)n1cnc2c(NCc3ccccc3)cc(OCC3CCN(C)CC3)cc21 was tested, and the inhibition was 65.4% (active). O=C(NCCOc1ccccc1)c1ccccc1F gave an inhibition of -13.3%. In the case of COc1ccc(-c2nnc(-c3ccc4ccccc4c3)o2)cc1, the inhibition is reported as 15.1%. Work on CCc1cc(C(=O)c2ccc(OC)cc2)c(NC(=O)CN2CCN(C)CC2)s1 yielded an inhibition of -3.28%. Cc1ccc(/C=C/C(=O)Nc2cc(S(=O)(=O)N3CCCCCC3)ccc2OCC(F)(F)F)o1 gave an inhibition of 35.9%. In the case of CC(C)(C)c1cc(=O)n2c(nc3ccccc32)[nH]1, the inhibition is reported as 12.8%. With CCc1nonc1NC(=O)c1oc2ccc(Cl)cc2c1C the inhibition was -9.82%. For O=[N+]([O-])c1c(NCCO)cc(Sc2nc3ccccc3s2)c2nonc12, the inhibition was 89.2% (active). O=C(CCN1C(=O)c2ccncc2C1=O)Nc1cc(F)ccc1F gave an inhibition of -12.6%. With Cc1cc(C(F)(F)F)nc(SCC(=O)Nc2nccs2)n1 the inhibition was 14.7%. With O=C(CN1CCOCC1)Nc1ccccc1 the inhibition was -18.6%. O=C(Nc1ccccc1C(=O)N1CCOCC1)C1CCC(=O)N1C1CCCC1 (configuration not stated) gave an inhibition of -1.14%. O=C(CN1CCN(c2ccc(O)cc2)CC1)Nc1ccc(-c2ccccc2)cc1 was tested, and the inhibition was 69% (active). In the case of O=c1[nH]c2ccccc2s1, the inhibition is reported as 5.6%. For CC(C)(C)c1nnc(NC(=O)C2c3ccccc3Oc3ccccc32)s1, the inhibition was 77.4% (active).
